From PubChem
hcDAF12 agonist: H. contortus DAF-12 nuclear receptor activators, primary screen, cell-based, luminescence, HEK293, lit1-tk-luc reporter; hit rate 1.4% among 370,000; activation, % at 6.8 µM; HEK293 hcDAF-12 lit1-tk-luc reporter; 0% DMSO, 100% Δ7-dafachronic acid; AID 652067, 2013;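 active means activation above the mean of all tested compounds plus 3 SD, cut at about 5.5% in these data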;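 further: 100% = response to 3 µM Δ7-dafachronic acid high control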
DAX1 StAR inh: DAX1 (NR0B1) inhibitors on StAR promoter, primary screen, cell-based, luminescence, SF-1 (NR5A1), full-length DAX-1 | HEK293T StAR-luciferase reporter, SF-1/DAX-1 repression relief | hit rate 1.1% among 370,000 | AID 652010, 2013 | inhibition, % at 6.8 µM;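 active means inhibition above the mean over all tested compounds plus 3 SD, cut at about 3.6% in these data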;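 further: 0% = DAX-1 cells with DMSO and 100% = cells lacking DAX-1 with DMSO; higher inhibition means more luminescence from relief of DAX-1 repression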
Wnt act: Wnt/beta-catenin pathway activators, primary screen, cell-based, plate reader, single point. AID 743398, 2014. activation, % at 9.35 µM. Wnt/beta-catenin reporter cell assay, activator. hit rate 1.2% among 300,000; in the data active means activation above about 30%, passing the limit was not always enough;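 further: 0% = neutral control wells and 100% = positive control wells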
esBAF inh: Bmi1 luciferase reporter increase in mESCs, primary screen, esBAF inhibitor project, mouse ES cells, Bmi1 luciferase knock-in, single point; reporter increase, % at 12.5 µM; 24 h; 100% = twice the neutral-well signal; AID 602393, 2012; hit rate 2% among 350,000; in the data active means activation above about 40%;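 further: 0% = median of the plate's neutral control wells and 100% = double that signal; a rise in the Bmi1 reporter signal indicates esBAF inhibition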
ssDAF12 agonist: S. stercoralis DAF-12 nuclear receptor activators, primary screen, cell-based, luminescence, HEK293, GRIP1 co-expression, lit1-tk-luc. activation, % at 6.8 µM. AID 652126, 2013. Nuclear hormone receptor DAF-12 (Strongyloides stercoralis). HEK293 ssDAF-12/GRIP1 lit1-tk-luc reporter; % of 3 µM dafachronic acid response. hit rate 1% among 370,000;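 active means activation above the mean over all tested compounds plus 3 SD, cut at about 0.9% in these data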;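 further: 0% = DMSO-only wells and 100% = 3 µM delta7-dafachronic acid wells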
hgDAF12 agonist: H. glycines DAF-12 receptor agonists, primary screen, cell-based, luminescence, HEK293, GAL4 fusion, UAS-luciferase | AID 687014, 2013 | HEK293 GAL4-hgDAF12 UAS-luciferase reporter, agonist luminescence; normalized to butyrate control | activation, % at 6.8 µM | Nuclear hormone receptor DAF-12 (Heterodera glycines), GAL4 fusion | hit rate 1.8% among 370,000;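 active means activation above a cutoff set at the mean of all screened compounds plus 3 SD, cut at about 10% in these data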;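 further: 0% = DMSO wells and 100% = sodium butyrate wells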
hgDAF12 conf: H. glycines DAF-12 receptor agonists, confirmation, cell-based, luminescence, HEK293, GAL4-LBD fusion | shares compounds with hgDAF12 agonist | HEK293 GAL4-hgDAF12 luciferase reporter, agonist mode; percent of butyrate response | activation, % at 6.8 µM | hit rate 80% among 3,300 | AID 743050, 2013;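 active means mean activation over triplicate wells above the hit cutoff derived from the earlier primary screen, cut at about 11% in these data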;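 further: 0% = DMSO low control and 100% = 2 mM sodium butyrate high control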
LXR ag 2: LXR agonists, Gal4 luciferase reporter, confirmation, counter-screen for hgDAF-12 agonist project, cell-based, luminescence, HEK293, H. glycines campaign; shares compounds with hgDAF12 agonist; 24 h; 3,300 tested, under 10 active; activation, % at 6.8 µM; AID 743051, 2013;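 active means mean activation of the triplicate above a set limit carried over from the primary screen, none filed active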
Target sequence (P55055 whole entry, looked up, the tested form may be a part): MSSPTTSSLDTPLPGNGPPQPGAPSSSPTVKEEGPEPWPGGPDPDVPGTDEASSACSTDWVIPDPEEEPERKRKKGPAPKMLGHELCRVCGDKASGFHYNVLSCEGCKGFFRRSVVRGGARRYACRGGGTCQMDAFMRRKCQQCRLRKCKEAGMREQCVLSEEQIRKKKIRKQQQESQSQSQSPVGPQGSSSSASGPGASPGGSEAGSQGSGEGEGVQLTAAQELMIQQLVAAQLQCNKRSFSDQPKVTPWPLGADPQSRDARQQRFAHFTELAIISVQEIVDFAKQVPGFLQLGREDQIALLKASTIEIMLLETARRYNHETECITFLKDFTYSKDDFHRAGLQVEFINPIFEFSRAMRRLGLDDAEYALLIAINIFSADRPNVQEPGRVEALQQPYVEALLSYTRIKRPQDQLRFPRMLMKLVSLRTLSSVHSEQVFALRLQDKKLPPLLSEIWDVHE
Active calls of the source: *; . = no result shown. Only some compounds are listed: those with a hit (about 4.2% of all), similar ones and a draw of the others.

SMILES | hcDAF12 agonist | DAX1 StAR inh | Wnt act | esBAF inh | ssDAF12 agonist | hgDAF12 agonist | hgDAF12 conf | LXR ag 2
O=C(c1ccc(Cl)c(Cl)c1)c1cnc(Nc2ccccc2)s1 | -0.5 | -0.8 | 0.0 | -4.1 | -0.8 | 1.5 | . | .
CCOC(=O)c1sc(=NC(=O)c2ccc(C)c(C)c2)n(C)c1C | 0.1 | 0.4 | -0.4 | . | -0.4 | 4.3 | . | .
CC(C)(C)OC(=O)N/N=C/c1ccc(Br)cc1 | 2.9 | 4.2* | 16.7 | . | -0.8 | 21.1* | 16.3* | 0.6
CN1CCN(c2ccc(NC(=O)c3ccc(-c4ccccc4F)o3)cc2)CC1 | 5.4 | 4.4* | 49.1* | -23.2 | 1.4* | 24.0* | 17.3* | 0.8
O=C(Nc1ccccc1)O/N=C/c1ccc(F)cc1 | 4.3 | 2.6 | 14.2 | 48.0* | 0.1 | 14.5* | 16.2* | 0.8
O=C(Nc1ccc2nc(-c3ccccn3)c(-c3ccccn3)nc2c1)N1CCOCC1 | -1.0 | -0.1 | -0.3 | -6.2 | -1.1 | 14.8* | -0.1 | 0.1
CCOC(=O)Cc1csc(NC(=O)c2ccncc2)n1 | -0.4 | -0.9 | . | 9.9 | -1.7 | -1.8 | . | .
CCOP(=O)(OCC)C(NC(=O)Nc1ccccc1)c1ccccc1 (stereo unspecified) | -1.7 | -0.1 | -1.3 | . | -1.2 | -0.3 | . | .
CCCn1c(=NC(=O)c2ccco2)c(C(=O)OCC)cc2c(=O)n3ccccc3nc21 | 3.6 | 0.8 | . | 1.8 | 0.5 | 13.4* | 0.5 | 0.0
Cc1ccc(Nc2nc(CSc3nnc(-c4ccccc4)n3C)cs2)cc1 | 3.8 | 2.1 | . | 19.6 | 0.1 | 14.0* | 11.8* | 0.4
C/C(=N/NC(=O)c1ccco1)c1ccc(NC(=O)c2ccc(F)cc2)cc1 | 2.5 | 3.1 | 48.4* | 88.7* | -0.7 | 13.3* | 10.0 | 0.4
O=C(NCC[C@@H]1CC[C@@H](NC(=O)C2CC2)[C@@H](CO)O1)c1cnccn1 | . | . | . | -7.3 | . | . | . | .
CCc1ccc(NC(=O)c2cnccn2)cc1 | 3.2 | 2.6 | 5.6 | -11.4 | 0.7 | 14.8* | 12.9* | 0.9
C(=C\c1ccncc1)/c1ccccc1 | -2.1 | 0.1 | 21.2 | 19.4 | -0.5 | 2.5 | . | .
C=CCN1C(=S)CC(c2ccccc2)=Nc2ccccc21 | -0.5 | -0.1 | -1.1 | -1.1 | -0.7 | 14.4* | -0.5 | 0.0
c1coc(-c2nn3c(-c4ccco4)nnc3s2)c1 | -0.7 | -0.1 | . | -4.8 | -0.5 | -0.8 | . | .
COC(=O)c1ccc(NC(=O)COC(=O)C2CCC2)cc1 | -1.4 | 1.2 | 0.1 | 0.8 | -1.2 | -1.1 | . | .
CC(C)c1ccc(/C=N/NC(=O)c2cccc(Cl)c2)cc1 | 3.3 | 3.4 | 28.0 | . | -0.1 | 15.1* | 24.2* | 0.7
CCN(C(=O)CSc1nnc(-c2cccc(F)c2)n1N)c1c(N)n(Cc2ccccc2)c(=O)[nH]c1=O | -0.7 | 0.1 | 0.3 | -2.6 | -0.6 | 18.7* | -0.8 | 0.0
COCC(=O)N(C)C[C@@H]1Oc2cc(-c3ccc(C#N)cc3)ccc2S(=O)(=O)N([C@H](C)CO)C[C@@H]1C | . | . | . | -2.8 | . | . | . | .
